Laboratory results reported in PubChem BioAssay (NCATS).
Values joined by “and” are separate entries in the source; they are usually repeats but may differ in a detail not shown here. Identical values can stand only once. Records with an inconclusive call do not appear. Active and inactive are the calls of the source. Unless noted, calls follow the shape of the full dose curve.

Columns and labels:
[1] = target: Estrogen receptor (Homo sapiens) (UniProt P03372); assay: qHTS assay for small molecule antagonists of estrogen receptor alpha signaling (AID 588513; active = well fitted curve in the direction sought with a large enough effect in the signal ratio, with a control signal flat, not every such curve was filed as active; the % refers to the signal ratio; also: potency is read from the fitted curve at half-maximal effect)
Outline: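 Antagonist mode: inhibition of 0.5 nM 17-beta-estradiol-driven beta-lactamase reporter in HEK 293 ER-alpha-UAS-bla cells, 18 h at 37C, CCF4 readout after 2 h at RT. Normalised to estradiol and DMSO; titration fitted to Hill.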

[2] = target: Glucocorticoid receptor (Homo sapiens) (UniProt P04150); assay: qHTS assay for small molecule antagonists of glucocorticoid receptor signaling (AID 588533; active = well fitted inhibition curve with a large enough effect in the signal ratio, with a control signal flat, not every such curve was filed as active; the % refers to the signal ratio;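 also: cells stimulated with 2 nM dexamethasone as agonist; % is scaled to controls: 0 for no effect and ±100 for the full control effect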)
Outline: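 Antagonist-mode qHTS: compound titrations added to GRE-bla HeLa cells, then dexamethasone 2 nM final; 18 h, 37 C. CCF4 FRET fluorescence normalized to dexamethasone and DMSO; IC50 from Hill fit.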

[3] = qHTS assay for small molecule antagonists of peroxisome proliferator-activated receptor delta signaling (AID 588535); details: HEK293T PPARd-UAS-bla, beta-lactamase FRET ratio, 18 h; 460 nm channel;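 also: cells co-treated with a PPAR-delta agonist as stimulator during compound exposure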
Outline: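 Fluorescence from CCF4-loaded GeneBLAzer PPAR-delta-UAS-bla HEK293T cells (2 hrs RT loading) quantified reporter inhibition after an 18 hr, 37 C compound exposure across a titration.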

[4] = target: Peroxisome proliferator-activated receptor gamma (Homo sapiens) (UniProt P37231); assay: qHTS assay for small molecule antagonists of peroxisome proliferator-activated receptor gamma signaling (AID 588537; active = well fitted inhibition curve with a large enough effect in the signal ratio, with a control signal flat, not every such curve was filed as active; the % refers to the signal ratio;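 also: reporter cells co-stimulated with 50 nM rosiglitazone agonist during compound treatment; % of control where 0% means no effect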)
Outline: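 Fluorescence at 460 and 530 nm (405 nm excitation) reported beta-lactamase cleavage of CCF4 after 2 h room-temperature loading. HEK293 reporter cells in 1% charcoal/dextran-treated FBS had received compound and rosiglitazone for 16 h.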

[5] = qHTS assay for small molecule agonists of the antioxidant response element (ARE) signaling pathway (AID 651741; active = well fitted activation curve with a large enough effect in the signal ratio; the % refers to the signal ratio; also: potency is read from the fitted curve at half-maximal effect; as to activation: % of control where 0% means no effect)
Outline: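 Stably integrated ARE-beta-lactamase reporter HepG2 cells; 16 h compound incubation, 37 C; LiveBLAzer FRET substrate 2 h at room temperature; fluorescence intensity.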

[6] = qHTS assay for small molecule activators of the human pregnane X receptor (PXR) signaling pathway (AID 720659; call rule not given here; also: 0% is about no effect)
[7] = target: Thyroid hormone receptor beta (Homo sapiens) (UniProt P10828); assay: qHTS assay for small molecule antagonists of thyroid hormone receptor beta signaling (AID 588547; active = well fitted inhibition curve with a large enough effect in the signal ratio, with a control signal flat, not every such curve was filed as active; the % refers to the signal ratio;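 also: cells stimulated with 0.4 nM T3 agonist during compound exposure; series mostly up to about 77 µM; % is scaled to controls: 0 for no effect and ±100 for the full control effect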); details: TR-UAS-bla HEK293, beta-lactamase ratio, antagonist mode, 18 h
Outline: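 TR-UAS-bla GripTite HEK293 cells in 2% charcoal/dextran FBS medium; compounds 0.59 nM to 92 uM with T3 at 0.4nM final, 18 h at 37 C. Beta-lactamase read by CCF4 fluorescence (460/530 nm); Hill fits gave IC50 and efficacy.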

[8] = target: Androgen receptor (Homo sapiens) (UniProt P10275); assay: qHTS assay for small molecule agonists of androgen receptor signaling (AID 588515; active = well fitted curve in the direction sought with a large enough effect in the signal ratio, with a control signal flat; the % refers to the signal ratio; also: % is scaled to controls: 0 for no effect and ±100 for the full control effect); details: AR-UAS-bla HEK293, beta-lactamase ratio, agonist 16 h; stronger effect = higher value
Outline: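 Stimulation of an AR-responsive β-lactamase reporter in GripTite HEK293 cells was measured after 16 h compound exposure at 37 °C, via CCF4 fluorescence after 2 h RT. EC50 from Hill fits, normalized to R1881 at 30 nM.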

[9] = target: Androgen receptor (Homo sapiens) (UniProt P10275); assay: qHTS assay for small molecule antagonists of androgen receptor signaling (AID 588516; active = well fitted curve in the direction sought with a large enough effect in the signal ratio, with a control signal flat, not every such curve was filed as active; the % refers to the signal ratio; also: % is scaled to controls: 0 for no effect and ±100 for the full control effect)
Outline: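 Antagonist mode: inhibition of R1881-stimulated (10 nM final) bla reporter in GeneBLAzer AR HEK 293 cells, 16 h at 37C, compounds titrated. IC50 and efficacy from Hill-equation fits of 405/460–530 nm FRET ratios.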

[10] = target: Bile acid receptor (Homo sapiens) (UniProt Q96RI1); assay: qHTS assay for small molecule antagonists of farnesoid X receptor signaling (AID 588526); also: potency is read from the fitted curve at half-maximal effect
Outline: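 Antagonist mode: titrated compounds tested against chenodeoxycholic acid stimulation (normalized to 50 uM CDCA and DMSO) in GeneBLAzer HEK293T cells for 16 h. Beta-lactamase read by CCF4 fluorescence; IC50 from Hill fits.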

[11] = target: Bile acid receptor (Homo sapiens) (UniProt Q96RI1); assay: qHTS assay for small molecule agonists of farnesoid X receptor signaling (AID 588527); details: HEK293T FXR-UAS-bla, beta-lactamase ratio, 16 h; activation: stronger effect = higher value;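 also: series mostly up to about 77 µM; 0% = vehicle basal and 100% = reference agonist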
Outline: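 Quantitative HTS used FXR-UAS-bla HEK293T cells with 16 h compound incubation at 37 C. EC50 values came from concentration-response curves normalized to chenodeoxycholic acid.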

[12] = qHTS assay for small molecule agonists of retinoid X receptor alpha signaling (AID 588544); details: HEK293T RXRa-UAS-bla, beta-lactamase reporter, 18 h; 530 nm emission

Androgen receptor (Homo sapiens), sequence (P10275 whole entry, looked up): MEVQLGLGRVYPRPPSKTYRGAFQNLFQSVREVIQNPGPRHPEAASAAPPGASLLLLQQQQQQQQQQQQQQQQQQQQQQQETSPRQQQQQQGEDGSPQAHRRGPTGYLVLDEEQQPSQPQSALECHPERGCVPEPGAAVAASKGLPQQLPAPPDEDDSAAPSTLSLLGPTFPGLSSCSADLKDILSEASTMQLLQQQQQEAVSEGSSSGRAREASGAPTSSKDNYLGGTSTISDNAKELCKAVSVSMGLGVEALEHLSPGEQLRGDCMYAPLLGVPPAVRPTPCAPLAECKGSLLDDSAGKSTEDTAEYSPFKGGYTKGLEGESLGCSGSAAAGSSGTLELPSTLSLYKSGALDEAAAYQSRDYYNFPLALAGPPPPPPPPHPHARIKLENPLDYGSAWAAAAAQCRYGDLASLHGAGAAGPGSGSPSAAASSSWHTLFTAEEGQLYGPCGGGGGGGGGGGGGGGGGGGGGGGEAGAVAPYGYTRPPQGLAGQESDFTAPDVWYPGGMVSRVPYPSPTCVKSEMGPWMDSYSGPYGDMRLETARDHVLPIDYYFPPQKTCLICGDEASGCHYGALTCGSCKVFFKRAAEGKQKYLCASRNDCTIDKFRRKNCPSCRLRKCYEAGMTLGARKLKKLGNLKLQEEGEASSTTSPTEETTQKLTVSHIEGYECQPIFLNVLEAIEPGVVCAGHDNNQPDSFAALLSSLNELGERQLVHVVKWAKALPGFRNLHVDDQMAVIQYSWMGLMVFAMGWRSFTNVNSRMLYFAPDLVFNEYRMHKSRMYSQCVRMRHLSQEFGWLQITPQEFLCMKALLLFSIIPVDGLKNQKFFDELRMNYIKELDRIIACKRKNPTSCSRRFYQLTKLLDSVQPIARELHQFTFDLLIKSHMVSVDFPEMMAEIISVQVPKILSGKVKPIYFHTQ
Peroxisome proliferator-activated receptor gamma (Homo sapiens), sequence (P37231 whole entry, looked up): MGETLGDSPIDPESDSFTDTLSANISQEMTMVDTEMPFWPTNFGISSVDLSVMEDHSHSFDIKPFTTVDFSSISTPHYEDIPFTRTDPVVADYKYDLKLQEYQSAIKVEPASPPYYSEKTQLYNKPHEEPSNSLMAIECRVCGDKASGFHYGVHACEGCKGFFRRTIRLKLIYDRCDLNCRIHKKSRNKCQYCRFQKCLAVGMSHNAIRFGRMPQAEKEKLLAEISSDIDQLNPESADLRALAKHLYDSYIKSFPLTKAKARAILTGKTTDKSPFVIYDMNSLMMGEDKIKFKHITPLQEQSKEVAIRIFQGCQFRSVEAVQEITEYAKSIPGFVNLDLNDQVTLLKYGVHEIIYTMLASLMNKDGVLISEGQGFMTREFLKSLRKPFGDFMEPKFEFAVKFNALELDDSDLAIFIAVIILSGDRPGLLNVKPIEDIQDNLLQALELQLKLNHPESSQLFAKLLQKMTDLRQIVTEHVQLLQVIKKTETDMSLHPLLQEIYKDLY
Bile acid receptor (Homo sapiens), sequence (Q96RI1 whole entry, looked up): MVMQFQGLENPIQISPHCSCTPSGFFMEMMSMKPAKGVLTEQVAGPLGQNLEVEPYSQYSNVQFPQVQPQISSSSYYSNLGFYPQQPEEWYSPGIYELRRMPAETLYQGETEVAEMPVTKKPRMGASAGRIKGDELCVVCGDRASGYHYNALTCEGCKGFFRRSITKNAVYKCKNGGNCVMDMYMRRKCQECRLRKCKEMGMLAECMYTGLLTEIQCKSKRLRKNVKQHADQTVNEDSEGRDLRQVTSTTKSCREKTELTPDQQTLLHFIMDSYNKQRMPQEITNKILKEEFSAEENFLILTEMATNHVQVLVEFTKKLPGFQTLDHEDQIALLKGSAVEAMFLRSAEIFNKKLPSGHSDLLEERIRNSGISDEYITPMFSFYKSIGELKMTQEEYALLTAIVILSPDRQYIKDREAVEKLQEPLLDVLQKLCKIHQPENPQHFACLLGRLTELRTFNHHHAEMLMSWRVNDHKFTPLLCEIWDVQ
Estrogen receptor (Homo sapiens), sequence (P03372 whole entry, looked up): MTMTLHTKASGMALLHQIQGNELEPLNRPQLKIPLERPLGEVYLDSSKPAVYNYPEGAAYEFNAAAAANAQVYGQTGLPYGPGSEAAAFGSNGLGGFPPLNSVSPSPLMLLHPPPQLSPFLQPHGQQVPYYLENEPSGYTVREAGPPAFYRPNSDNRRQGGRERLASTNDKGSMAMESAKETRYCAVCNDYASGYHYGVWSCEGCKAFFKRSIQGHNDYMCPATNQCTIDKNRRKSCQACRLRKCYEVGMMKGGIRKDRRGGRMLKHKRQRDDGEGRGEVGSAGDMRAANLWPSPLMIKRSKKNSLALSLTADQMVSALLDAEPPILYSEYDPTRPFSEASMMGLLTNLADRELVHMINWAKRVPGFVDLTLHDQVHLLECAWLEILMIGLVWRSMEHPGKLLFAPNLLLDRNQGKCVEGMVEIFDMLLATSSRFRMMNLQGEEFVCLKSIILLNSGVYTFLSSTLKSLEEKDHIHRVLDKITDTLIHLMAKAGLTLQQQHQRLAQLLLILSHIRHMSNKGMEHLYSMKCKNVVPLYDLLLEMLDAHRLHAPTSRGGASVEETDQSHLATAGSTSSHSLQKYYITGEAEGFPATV
Thyroid hormone receptor beta (Homo sapiens), sequence (P10828 whole entry, looked up): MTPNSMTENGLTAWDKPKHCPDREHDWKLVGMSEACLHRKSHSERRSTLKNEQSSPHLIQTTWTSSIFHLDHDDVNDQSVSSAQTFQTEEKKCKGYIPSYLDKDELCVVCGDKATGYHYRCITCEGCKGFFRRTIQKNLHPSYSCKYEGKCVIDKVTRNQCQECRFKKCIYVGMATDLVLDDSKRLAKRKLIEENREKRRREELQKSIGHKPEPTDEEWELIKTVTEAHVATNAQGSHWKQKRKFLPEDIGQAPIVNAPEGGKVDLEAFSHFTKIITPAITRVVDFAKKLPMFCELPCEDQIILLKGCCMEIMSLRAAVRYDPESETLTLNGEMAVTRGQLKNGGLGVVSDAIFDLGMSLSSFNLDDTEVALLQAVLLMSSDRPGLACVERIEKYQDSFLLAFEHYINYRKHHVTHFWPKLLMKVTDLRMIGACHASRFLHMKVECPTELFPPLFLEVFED
Glucocorticoid receptor (Homo sapiens), sequence (P04150 whole entry, looked up): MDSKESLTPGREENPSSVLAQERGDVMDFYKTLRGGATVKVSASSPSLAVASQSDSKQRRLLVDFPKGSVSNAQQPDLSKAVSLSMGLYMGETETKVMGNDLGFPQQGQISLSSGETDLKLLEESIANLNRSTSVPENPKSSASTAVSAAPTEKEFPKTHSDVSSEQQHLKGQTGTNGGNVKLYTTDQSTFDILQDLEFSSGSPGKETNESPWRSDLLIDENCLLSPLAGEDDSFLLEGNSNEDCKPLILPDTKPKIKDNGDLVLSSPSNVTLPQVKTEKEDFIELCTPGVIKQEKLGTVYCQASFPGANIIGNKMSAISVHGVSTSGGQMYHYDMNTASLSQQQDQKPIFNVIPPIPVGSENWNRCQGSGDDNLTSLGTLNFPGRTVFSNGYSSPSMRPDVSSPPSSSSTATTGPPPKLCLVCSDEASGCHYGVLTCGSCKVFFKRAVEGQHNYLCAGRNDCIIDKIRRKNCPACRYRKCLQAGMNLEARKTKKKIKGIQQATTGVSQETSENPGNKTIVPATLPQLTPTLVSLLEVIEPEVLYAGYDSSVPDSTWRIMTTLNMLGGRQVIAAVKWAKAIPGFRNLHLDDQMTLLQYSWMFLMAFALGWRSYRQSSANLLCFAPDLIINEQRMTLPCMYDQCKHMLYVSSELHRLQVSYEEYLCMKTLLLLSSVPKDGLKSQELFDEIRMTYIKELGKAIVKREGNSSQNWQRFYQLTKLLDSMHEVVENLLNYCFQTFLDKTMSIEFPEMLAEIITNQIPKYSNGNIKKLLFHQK

SMILES: CCC/C(=N\OCC)C1=C(O)CC(CC(C)SCC)CC1=O (stereo not drawn)
- Potency [1]: inactive
- Potency [2]: inactive
- max response [3]: -49.6%
- Potency [4]: inactive
- Potency [5]: inactive
- outcome [6]: inactive

SMILES: O=P(O)(O)CN(CP(=O)(O)O)CP(=O)(O)O
- Potency [1]: inactive
- Potency [2]: inactive
- max response [3]: 1.59%
- Potency [4]: inactive
- activity change % (negative = inhibition) [7]: -9.36% (inactive)
- outcome [6]: inactive

SMILES: CCOP(=S)(OCC)SCCl
- activation [8]: 5.88% (inactive)
- Potency [9]: inactive
- Potency [10]: inactive
- Potency [2]: inactive
- activity change % (negative = inhibition) [7]: -1.44% (inactive)
- Potency [5]: inactive
- outcome [6]: inactive

SMILES: CCOP(=O)(OCC)Oc1ccc2c(C)c(Cl)c(=O)oc2c1
- activation [8]: -0.972% (inactive)
- Potency [9]: inactive
- Potency [10]: inactive
- activation [11]: 2.16% (inactive)
- Potency [2]: inactive
- max response [3]: 36%
- max response [12]: 2.41%
- activity change % (negative = inhibition) [7]: -0.271% (inactive)

SMILES: CCSCc1ccccc1OC(=O)NC
- Potency [1]: inactive
- Potency [10]: inactive
- activation [11]: 3.09% (inactive)
- Potency [4]: inactive
- max response [12]: -16.4%
- activity change % (negative = inhibition) [7]: -8.58% (inactive)

SMILES: CC(C)CCCCCCOC(=O)c1ccccc1C(=O)OCCCCCCC(C)C
- activation [8]: 13.4% (inactive)
- Potency [9]: inactive
- Potency [10]: inactive
- activation [11]: 0.284% (inactive)
- Potency [2]: inactive
- max response [3]: -6.95%
- max response [12]: -16.4%
- activity change % (negative = inhibition) [7]: -2.48% (inactive)
- Potency [5]: inactive
- outcome [6]: inactive

SMILES: CC(Oc1ccc(Cl)cc1Cl)C(=O)O (stereo not drawn)
- Potency [1]: inactive
- activation [11]: -0.107% (inactive)
- Potency [4]: inactive
- max response [12]: 11.7%
- outcome [6]: inactive

SMILES: CCOP(=S)(OCC)Oc1nc(Cl)n(C(C)C)n1
- Potency [1]: inactive
- Potency [4]: inactive

SMILES: CC1(c2ccc(Oc3ccccc3)cc2)OC(=O)N(Nc2ccccc2)C1=O (stereo not drawn)
- Potency [1]: 15.8 µM [inhibitor] (active)
- Potency [10]: 35.5 µM (active)
- activation [11]: 4.14% (inactive)

SMILES: Cc1[nH]c(=O)n(C(C)(C)C)c(=O)c1Cl
- activation [8]: 0.796% (inactive)
- Potency [9]: inactive
- Potency [10]: inactive
- activation [11]: 0.517% (inactive)
- Potency [4]: inactive
- max response [12]: -0.982%
- activity change % (negative = inhibition) [7]: 8.21% (inactive)
- outcome [6]: inactive

SMILES: O=Cc1cccc(Oc2ccccc2)c1
- Potency [1]: inactive
- max response [3]: 10.7%
- max response [12]: 6.44%
- outcome [6]: inactive

SMILES: COc1ccc(-c2ccccc2)cc1NNC(=O)OC(C)C
- activation [8]: -16.7% (inactive)
- Potency [9]: inactive
- Potency [10]: inactive
- activation [11]: 1.06% (inactive)
- Potency [2]: inactive
- Potency [4]: inactive
- Potency [5]: 54.5 µM (active)
- outcome [6]: inactive

SMILES: CCOc1nc(C(Cl)(Cl)Cl)ns1
- Potency [1]: inactive
- max response [3]: -34.9%
- Potency [4]: inactive
- activity change % (negative = inhibition) [7]: 11.9% (inactive)

SMILES: CC(=O)[C@H]1[C@H](C#N)C[C@H]2[C@@H]3CC=C4C[C@@H](O)CC[C@]4(C)[C@H]3CC[C@@]21C
- Potency [1]: inactive
- activation [11]: -2.16% (inactive) and -0.929% (inactive)
- activity change % (negative = inhibition) [7]: 6.3% (inactive)

SMILES: Clc1ccc(-c2cc(Cl)c(Cl)cc2Cl)cc1Cl
- activation [8]: -4.76% (inactive)
- activation [11]: 4.78% (inactive)
- Potency [2]: inactive
- Potency [4]: inactive
- activity change % (negative = inhibition) [7]: -25.9% (inactive)
- outcome [6]: inactive

SMILES: CNC(=O)O/N=C/C(C)(C)S(C)(=O)=O
- activation [8]: 1.32% (inactive)
- max response [12]: -16.6%
- outcome [6]: inactive

SMILES: CCCCOCCOC(C)=O
- Potency [10]: inactive
- activation [11]: 1.59% (inactive)
- Potency [2]: inactive
- max response [3]: -10.5%
- Potency [4]: inactive
- activity change % (negative = inhibition) [7]: -3.6% (inactive)
- outcome [6]: inactive

SMILES: COC[C@H](C)N(C(=O)CCl)c1c(C)csc1C
- Potency [10]: inactive
- activation [11]: -0.72% (inactive)
- Potency [2]: inactive
- max response [3]: -36.8%
- activity change % (negative = inhibition) [7]: -22.8% (inactive)
- Potency [5]: 19.3 µM (active)

SMILES: Cc1cccc2sc3nncn3c12
- Potency [10]: inactive
- activation [11]: -0.105% (inactive)
- max response [3]: 26.1%
- max response [12]: 0.611%
- activity change % (negative = inhibition) [7]: 6.25% (inactive)
- Potency [5]: 2.73 µM (active)

SMILES: CC(C)=CC1[C@H](C(=O)OCc2cccc(Oc3ccccc3)c2)C1(C)C (stereo partly drawn)
- Potency [10]: inactive
- activation [11]: -3.66% (inactive)
- Potency [2]: inactive
- max response [3]: 26%
- max response [12]: -6.27%

SMILES: O=C(O)C(F)(F)C(F)(F)C(F)(F)C(F)(F)C(F)(F)C(F)(F)C(F)(F)C(F)(F)F
- Potency [10]: inactive
- activation [11]: 3.01% (inactive) and 1.7% (inactive)
- Potency [2]: inactive
- max response [3]: -4.97% and -33.9%
- Potency [4]: inactive
- activity change % (negative = inhibition) [7]: 1.6% (inactive) and 0.325% (inactive)
- Potency [5]: 24.3 µM (active)
- outcome [6]: inactive

SMILES: CCCCC(O)(Cn1cncn1)c1ccc(Cl)cc1Cl (stereo not drawn)
- activation [8]: -10.4% (inactive)
- Potency [10]: inactive
- activation [11]: -2.88% (inactive)
- Potency [2]: inactive
- max response [3]: -34%

SMILES: CC(C)(C)C(O)C(Oc1ccc(-c2ccccc2)cc1)n1cncn1 (stereo not drawn)
- activation [8]: -4.84% (inactive)
- Potency [10]: inactive
- activation [11]: 2.98% (inactive)
- Potency [2]: inactive
- max response [3]: -42.4%
- activity change % (negative = inhibition) [7]: -13.8% (inactive)
- Potency [5]: 68.6 µM (active)

SMILES: COP(=O)(OC)SCn1c(=O)oc2cc(Cl)cnc21
- activation [8]: 7.35% (inactive)
- Potency [9]: inactive
- Potency [2]: inactive
- Potency [5]: 27.3 µM (active)
- outcome [6]: inactive

SMILES: CCOc1nc(F)cc2nc(S(=O)(=O)Nc3c(Cl)cccc3Cl)nn12
- Potency [10]: inactive
- activation [11]: -0.748% (inactive)
- max response [3]: 23.2%
- Potency [4]: inactive
- activity change % (negative = inhibition) [7]: -10.3% (inactive)
- outcome [6]: inactive

SMILES: CCCCOCN(C(=O)CCl)c1c(CC)cccc1CC
- Potency [10]: inactive
- activation [11]: -0.328% (inactive)
- activity change % (negative = inhibition) [7]: -14.9% (inactive)
- Potency [5]: 24.3 µM (active)
